# Data: the supplement of paper PMC6607015
# Counter-ions that a name gives are not always drawn.
# Tested on: A431
# Test: whole-cell filipin (free cholesterol) integrated intensity, Z-score; higher = more cholesterol staining
# Settings: compound concentration in added solution (µM; 5 µl added to 20 µl cells): 10; 18 h
# How it was run: (§1)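 HeLa MZ or A431 cells (3,500/well in 20 µl) were seeded onto 5 µl of 10 µM compound solution in duplicate 384-well imaging plates, incubated 18 h, then fixed in 4% PFA. Cells were stained with 6C4 anti-LBPA antibody, filipin, propidium iodide and CellTracker green, and four 20× images were taken per well. MetaXpress segmentation gave per-cell integrated LBPA or filipin intensity, either whole-cell or within LBPA endosomes. Values are Z-scores normalised in AcuityXpress.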
row,Structure (SMILES),whole-cell filipin (z-score)
1,"CN(Cc1cnc2nc(N)nc(N)c2n1)c1ccc(C(=O)N[C@@H](CCC(=O)O)C(=O)O)cc1 (racemic) [Amethopterin (R,S)]",0.379
2,NS(=O)(=O)c1cc2c(cc1Cl)NC(CC1CCCC1)NS2(=O)=O (stereo not given) [Cyclopenthiazide],-0.203
3,NC(=O)c1cc[n+](CC2=C(C(=O)[O-])N3C(=O)[C@@H](NC(=O)[C@@H](c4ccccc4)S(=O)(=O)O)[C@H]3SC2)cc1 [Cefsulodin sodium salt],-0.331
4,CS(=O)(=O)c1ccc(C2=C(c3ccccc3)C(=O)OC2)cc1 [Rofecoxib],-1.07
5,O=c1oc2ccccc2c(O)c1Cc1c(O)c2ccccc2oc1=O [Dicumarol],-0.37
6,O=C(O)c1cc(=O)c2c(OCC(O)COc3cccc4oc(C(=O)O)cc(=O)c34)cccc2o1 [Cromolyn disodium salt],-0.438
7,CNCCC(Oc1ccccc1OC)c1ccccc1 (stereo not given) [Nisoxetine hydrochloride],0.38
8,C#C[C@]1(O)CC[C@H]2[C@@H]3CCC4=Cc5oncc5C[C@]4(C)[C@H]3CC[C@@]21C [Danazol],-0.615
9,COc1ccc(-c2cc(=S)ss2)cc1 [Anethole-trithione],-0.0973
10,CN(C)CCCC1(c2ccc(F)cc2)OCc2cc(C#N)ccc21 (stereo not given) [Citalopram Hydrobromide],0.204
11,Nc1cc(C(Cl)=C(Cl)Cl)c(S(N)(=O)=O)cc1S(N)(=O)=O [Clorsulon],-0.73

# Tested on: HeLa MZ
# Test: as above
# Settings: compound concentration in added solution (µM; 5 µl added to 20 µl cells): 10; 18 h
# How it was run: as §1
row,Structure (SMILES),whole-cell filipin (z-score)
1,CCN1CCC[C@H]1CNC(=O)c1c(OC)ccc(Br)c1OC [Remoxipride Hydrochloride],-0.384
2,CN(C(=O)C(Cl)Cl)c1ccc(OC(=O)c2ccco2)cc1 [Diloxanide furoate],-0.7
3,CCn1cc(C(=O)O)c(=O)c2ccc(C)nc21 [Nalidixic acid sodium salt],-0.298
4,O=C1CCc2cc(OCCCCc3nnnn3C3CCCCC3)ccc2N1 [Cilostazol],-0.703
5,CNC(=C[N+](=O)[O-])NCCSCc1ccc(CN(C)C)o1 [Ranitidine hydrochloride],-1.05
6,CCc1cccc2c3c([nH]c12)C(CC)(CC(=O)O)OCC3 (stereo not given) [Etodolac],-0.545
7,Nc1c2c(nc3ccccc13)CCCC2 [Tacrine hydrochloride],0.0516
8,CNNCc1ccc(C(=O)NC(C)C)cc1 [Procarbazine hydrochloride],-0.325
9,COCCOC(=O)C1=C(C)NC(C)=C(C(=O)OC(C)C)C1c1cccc([N+](=O)[O-])c1 (stereo not given) [Nimodipine],0.629
10,NC[C@@H]1O[C@@H](O[C@H]2[C@H](O)[C@@H](O[C@H]3O[C@H](CO)[C@@H](O)[C@H](N)[C@H]3O)[C@H](N)C[C@@H]2N)[C@@H](O)[C@H](O)[C@H]1O [Kanamycin A sulfate],-0.361
11,OC[C@H]1O[C@@H](Oc2ccc(O)cc2)[C@H](O)[C@@H](O)[C@@H]1O [Arbutin],-0.0721
12,CCOC(=O)[C@@](C)(N)Cc1ccc(O)c(O)c1 [Methyldopate hydrochloride],-0.577
13,CC1(C)S[C@@H]2[C@H](NC(=O)[C@H](N)c3ccccc3)C(=O)N2[C@H]1C(=O)O [Ampicillin trihydrate],-0.707
14,Oc1ncnc2[nH]ncc12 [Allopurinol],-0.285
15,CO/N=C(\C(=O)N[C@@H]1C(=O)N2C(C(=O)O)=C(COC(N)=O)CS[C@H]12)c1ccco1 [Cefuroxime sodium salt],0.0343
16,OCCN1CCN(CC/C=C2/c3ccccc3Sc3ccc(Cl)cc32)CC1 [Zuclopenthixol hydrochloride],0.439
17,Cn1nnnc1SCC1=C(C(=O)O)N2C(=O)[C@@H](NC(=O)[C@H](O)c3ccccc3)[C@H]2SC1 [Cefamandole sodium salt],0.0398
18,CC(N/C(=N\C#N)Nc1ccncc1)C(C)(C)C (stereo not given) [Pinacidil],-0.503
19,COc1ccccc1Oc1c(NS(=O)(=O)c2ccc(C(C)(C)C)cc2)nc(-c2ncccn2)nc1OCCO [Bosentan],0.0121
20,CC(C)(O/N=C(\C(=O)N[C@@H]1C(=O)N2C(C(=O)[O-])=C(C[n+]3ccccc3)CS[C@H]12)c1csc(N)n1)C(=O)O [Ceftazidime pentahydrate],-0.099

row,Structure (SMILES),whole-cell filipin (z-score)
1,Nc1nc2c(ncn2COC(CO)CO)c(=O)[nH]1 [Ganciclovir],0.0803
2,CCN(CCCc1ccccc1)CCCc1ccccc1 [Alverine citrate salt],-0.0321
3,CC(=O)OC(C)C[N+](C)(C)C (stereo not given) [Methacholine chloride],-0.293
4,C[C@@H](c1ncncc1F)[C@](O)(Cn1cncn1)c1ccc(F)cc1F [Voriconazole],-0.527
5,Nc1nc(F)nc2c1ncn2[C@@H]1O[C@H](CO)[C@@H](O)[C@@H]1O [Fludarabine],1.82
6,Cc1ccc2c(c1)c1c3n2CCNC3CCC1 (stereo not given) [Pirlindole mesylate],0.474
7,O=C(O[C@@H]1C[C@@H]2C[C@H]3C[C@H](C1)N2CC3=O)c1c[nH]c2ccccc12 [Dolasetron mesilate],0.0841
8,COC(=O)C1=C(C)NC(C)=C(C(=O)OCC(C)C)C1c1ccccc1[N+](=O)[O-] (stereo not given) [Nisoldipine],0.224
9,"CN(Cc1cnc2nc(N)nc(N)c2n1)c1ccc(C(=O)N[C@@H](CCC(=O)O)C(=O)O)cc1 (racemic) [Amethopterin (R,S)]",2.03
10,NS(=O)(=O)c1cc2c(cc1Cl)NC(CC1CCCC1)NS2(=O)=O (stereo not given) [Cyclopenthiazide],-0.467
11,NC(=O)c1cc[n+](CC2=C(C(=O)[O-])N3C(=O)[C@@H](NC(=O)[C@@H](c4ccccc4)S(=O)(=O)O)[C@H]3SC2)cc1 [Cefsulodin sodium salt],-0.0382
12,CS(=O)(=O)c1ccc(C2=C(c3ccccc3)C(=O)OC2)cc1 [Rofecoxib],-0.451
13,O=c1oc2ccccc2c(O)c1Cc1c(O)c2ccccc2oc1=O [Dicumarol],-0.48
14,O=C(O)c1cc(=O)c2c(OCC(O)COc3cccc4oc(C(=O)O)cc(=O)c34)cccc2o1 [Cromolyn disodium salt],-0.156
15,CNCCC(Oc1ccccc1OC)c1ccccc1 (stereo not given) [Nisoxetine hydrochloride],0.302
16,C#C[C@]1(O)CC[C@H]2[C@@H]3CCC4=Cc5oncc5C[C@]4(C)[C@H]3CC[C@@]21C [Danazol],-0.566
17,COc1ccc(-c2cc(=S)ss2)cc1 [Anethole-trithione],0.207
18,CN(C)CCCC1(c2ccc(F)cc2)OCc2cc(C#N)ccc21 (stereo not given) [Citalopram Hydrobromide],0.212
19,Nc1cc(C(Cl)=C(Cl)Cl)c(S(N)(=O)=O)cc1S(N)(=O)=O [Clorsulon],-0.454
